Measurements from the supplement of paper PMC11417369.
± gives the standard deviation of the averaged measurements. The full ranking holds about 25,000 sequences; the median of “ln(normalized median fluorescence intensity)” is about 8.6, and the highest 2% start at about 10. What follows is part of a selection rich in the highest values, with near analogues and random picks from the rest.

System: PfAP2-EXP AP2 domain (GST-tagged)
Test: gcPBM binding intensity (ln(normalized median fluorescence intensity)); higher = stronger DNA binding
Method in brief: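 Using an Agilent 4 × 180k array, primer-extended double-stranded 36-bp intergenic genomic probes and negative controls were exposed for 1 h to GST-fused P. falciparum DNA-binding domains expressed in E. coli. Binding was carried out in 1× PBS with 1% milk, 0.2 mg/ml BSA, 0.5% salmon testes DNA and 0.03% Triton X-100, and protein was detected with Alexa488 anti-GST antibody and a 488 nm scan. Binding intensity is the highest Masliner-normalised natural-log median intensity across replicate spots of either probe orientation.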

Sequence	gcPBM binding intensity (ln)
CGTATTATTATATAAACACACAAGGGGGCATGTATA [CACACA_site745]	9.83 ± 0.042
ATATTTATTTATTTATGTACGCACACAGTTGATATT [XGTACX_site5808]	8.92 ± 0.4
GTATATATTTTGTATTCATTTGTCACATATAATAGA [CACACA_negctrl_site506]	8.69 ± 0.5
TGTATTATATATGTGTGTACATATTTTTTTTTTTTT [XGTACX_site3351]	8.47 ± 0.34
ATATATCATGAACCTTGTACGTATATATATATATAT [XGTACX_site239]	10.2 ± 0.23
CATATAAAAGGACACACACACACATATATATATATA [CACACA_site4674]	10 ± 0.43
GCGTTATTAAATAATTCACACACATATATATATATA [CACACA_site8711]	10 ± 0.38
ATTGGACTATAAATAGGTACACATATATATATATAT [XGTACX_site7562]	10.4 ± 0.33
TATATATATAAATACACACACACACCCCAAAGCGTA [CACACA_site4211]	9.18 ± 0.46
ATATATTTTATACATACACACATATATATATTTTTT [CACACA_site3940]	8.66 ± 0.33
TAAGTTTTGTTTTTTTGTACTCATTCATACTATCAT [XGTACX_site3638]	8.87 ± 0.49
TATTTTTCCATTGGGGGTACATGTGTTATATTTATT [XGTACX_site5914]	10.4 ± 0.76
AAAAAAAAAAAAAATTCACACACATATAAAAAATTA [CACACA_site8140]	8.31 ± 0.47
GAAAAAAAAAAAAATACACACAAATTGGTATAGAAT [CACACA_site380]	8.53 ± 0.47
GATTTATATTTTAAAAGTACAAGTTAAAATAAAAGT [XGTACX_site7059]	8.74 ± 0.33
TATTATTTTAATTATTCACACATTATTATAAAAATT [CACACA_site5538]	8.3 ± 0.33
CTTACCAAAAGACACACACACACAAGATATATAAAT [CACACA_site6964]	8.77 ± 0.56
ATTTTGCCTGACCCATGTACATATTATTTTTTGCAT [XGTACX_site2258]	9.41 ± 0.4
AATTATCAAAGTCTATACATACATACATACATACAT [GTGCAC_negctrl_site243]	8.95 ± 0.23
ATTATTATATAGTGTGCATGCAATATTAATAAAACC [TGCATGCA_site245]	10.3 ± 0.4
TTTTTATTTTTAAAGGCACACACATTTTTATTTTTA [CACACA_site8624]	8.41 ± 0.31
TTTAAGCGTTCACTGCTGCACTTTTATGTTGTGACC	8.71 ± 0.51
TATGTATTTTTTAAGTGTACCTATATATATATATAT [XGTACX_site7934]	10.2 ± 0.3
ATATAAACACTGAATGCATGCACATATATATATATA [TGCATGCA_site940]	10.45 ± 0.049

Sequence	gcPBM binding intensity (ln)
AAAAAAAAAAAAAAGAGTACATTTATTTATATATCT [XGTACX_site2381]	8.23 ± 0.19
CATATACATTGTATATGTACATATATATATATATAT [XGTACX_site3772]	10.1 ± 0.36
ACATATATATAAAGGTGTACACATATATATATATAT [XGTACX_site4779]	10.2 ± 0.71
ACACATATATATTATTATTATATAATATATATATAT [CACACA_negctrl_site1545]	9.21 ± 0.15
TTTTTTCTTTTTTTTTGTACATATAATATTTATGTT [XGTACX_site302]	8.62 ± 0.4
ATAAGATGATGGAACTGTAATATATATATATATATA [CACACA_negctrl_site839]	10 ± 0.5
ATATGTTTTTTTTTTTTTTTTTAATTTGTCATAAAT [CACACA_negctrl_site1208]	8.35 ± 0.49
TATATATATATATATGCACACATTTATACAATTTTA [CACACA_site2986]	10.2 ± 0.3
ATATATATGTATATATGTACATATATGTATATATAT [XGTACX_site4772]	8.66 ± 0.17
TAGATAGATTAAAATACATGCATATTATTAAAAAAT [TGCATGCA_site739]	8.84 ± 0.13
TTATTCATACAATATCGTACATATATATATATATAT [XGTACX_site1185]	10.2 ± 0.33
GATTATTTTATAAGTACACACATTTATATATAATAA [CACACA_site2573]	8.41 ± 0.33
TATAATAAAATATTTTGTACGTATATTTTAATATTT [XGTACX_site2582]	8.32 ± 0.45
TTGGTGATATTTTTCTCACACATTTACCAGAGATGT [CACACA_site4684]	8.44 ± 0.37
TTGTATATATATGGAAAAATATATATATATATATAT [GTGCAC_negctrl_site591]	10.3 ± 0.29
GTTAGCTCGTTCGGAGCACACACATATATATATATA [CACACA_site8595]	10.1 ± 0.45
AGGTAGTTCTGTATCACACACATATATATATATATA [CACACA_site2214]	10.3 ± 0.47
GCCAATAAAGATGTGGTGCATTATATATATATATAT	10.3 ± 0.23
AATAAATTATATATCACACATATATATTTATATTTA [CACACA_site5964]	8.13 ± 0.23
TGAACAGACGAGCACACACACACATATATATATATA [CACACA_site1019]	10.2 ± 0.26
TGTTTATGTATCAATTGTACAAAAAAAAAAAAAAAA [XGTACX_site1590]	8.26 ± 0.46
AAAAAAAAAATATACACACACACATACACATAAATA [CACACA_site3808]	8.79 ± 0.53
TTCTTTTTAATTAATACACACACACCCATATATATA [CACACA_site8719]	8.83 ± 0.42
AATAAATAAAAAACATGTACAAATATAATATAGCAT [XGTACX_site6429]	9.18 ± 0.5

Sequence	gcPBM binding intensity (ln)
GTGTAGTTAAAAAAAAGTACAGATTTTTTTTTTTTT [XGTACX_site849]	8.43 ± 0.092
TATATATTATAAAAGAGTACAGAAAGAAAAAAAAAT [XGTACX_site8305]	9.12 ± 0.59
AAATAAAATAAAATAAAATAAAATAAAATAAAATAA [XGTACX_negctrl_site142]	8.49 ± 0.28
ATAAATAAGATATATACACACATATCTATACATATT [CACACA_site6369]	8.28 ± 0.49
ATTTTGTTTTTTTTTGCACACCATAAGGAGTGTAGG [CACACA_site1414]	8.84 ± 0.41
CAAAAATAATAGAATACATGCAAAAATAAATGTATA [TGCATGCA_site196]	9 ± 0.071
AAACTTTTTTTAAAAACACACATATATATTTATATA [CACACA_site4092]	8.36 ± 0.41
TATAATCATAAATACACACACATATATATATATATA [CACACA_site5224]	10.2 ± 0.42
AAAATGATGTTAATTACACACATCATCTCATAAACA [CACACA_site3017]	8.28 ± 0.4
CGTATGTGCGGACATGCATGCAATATACAAGAAAAA [TGCATGCA_site145]	10.2 ± 0.28
TTTCAAAAATGAGTTACACACACACCGATATATATA [CACACA_site5263]	8.79 ± 0.61
TTTTTTTTTAGAAAAACATGCATGTCCTAAAAATAA [TGCATGCA_site684]	8.89 ± 0.27
TAAATATAAACACAAACACACACATATATATATATA [CACACA_site7978]	10.1 ± 0.42
TTTTTTTTTTTTTATTGTACATACTTTTAAATATAT [XGTACX_site4303]	8.55 ± 0.59
TAATAATAGTAAATATGTACATATATATATATATAG [XGTACX_site4602]	8.73 ± 0.3
ATATATATATATGTATGTACGTATGTATGTATGAAT [XGTACX_site4857]	9.91 ± 0.29
ATATTAAGAATGTATACATGCATATATATATAGTAC [TGCATGCA_site219]	9.17 ± 0.42
TACCATTATTTTAAGTGTACATACTAATTTATATAT [XGTACX_site6548]	8.61 ± 0.28
TTCATATTTCATATATGTACTTATGTTCAATATAGT [XGTACX_site3811]	8.31 ± 0.3
TCAAAGCACCCATACACACACATATATATATATATA [CACACA_site4317]	10.3 ± 0.19
ATATATATATATATATGTACATATATTCGATTATTA [XGTACX_site557]	10.29 ± 0.049
ATAAAAAAAGATGAACGTACATATATTTTAAAAATC [XGTACX_site5950]	8.7 ± 0.45
TATCATTTATATATGTGTACTTATTTATTTATTTAT [XGTACX_site7961]	8.82 ± 0.45
TTTTAAAATATATTTGTATATATATATATATATATA [XGTACX_negctrl_site536]	10.4 ± 0.35

Sequence	gcPBM binding intensity (ln)
ATGCTCAGGAAAACATGTACAAAATTATTTGTTATA [XGTACX_site4306]	8.31 ± 0.34
AAATGTATATATGTATGTACATATATATATATATAT [XGTACX_site5778]	10 ± 0.35
TATGTATATTTTTTTGTGCACATATATATATATATA	10.2 ± 0.26
AAGTATAACCTTTATAATAATGACATGACCGATTTT [CACACA_negctrl_site395]	8.26 ± 0.34
ACACATAAATGAATAAATAAATAAATATAAATATAA [CACACA_negctrl_site1784]	8.36 ± 0.29
AAAAAATTAAAAATCACACATAAATATATATAAAAA [CACACA_site4192]	8.45 ± 0.4
TTGTTAATATATATATGTACTTATTTATTTATTTAT [XGTACX_site2274]	8.51 ± 0.35
AGTTTTTATTAAAACAAAATTTAATTATAACGTTGA [XGTACX_negctrl_site298]	8.08 ± 0.3
TATAAATAAAAACACACACACATATATATATATATA [CACACA_site2319]	10.1 ± 0.32
TATATACATAAACACACACACACATATATATATATA [CACACA_site8707]	10.2 ± 0.29
GCTTCTTAGTATACTTTATAAAATATATATTAAATA [XGTACX_negctrl_site57]	8.75 ± 0.47
AATTAGATTTACTGAAGTACTTAATTTATTTTATTA [XGTACX_site3407]	8.85 ± 0.34
ATGTAGGTTAATTATTGTACGTAGGGGGTGTATATT [XGTACX_site3973]	10.2 ± 0.48
ATTTATTAATTACCATGTATAAAAAATTATATAATA [CACACA_negctrl_site581]	8.19 ± 0.51
AATATATGTTAAAATGGTACACAATTATTATATATT [XGTACX_site6407]	8.46 ± 0.4
TGAACTCACGAGCACACACACACATATATATATATA [CACACA_site8248]	10.2 ± 0.34
CGTATGCAAGGAACCACACACACACCCATAAATGTA [CACACA_site749]	8.51 ± 0.45
TTTTAAACAGGACACACACACATATATATATATATA [CACACA_site4664]	10.1 ± 0.42
ATTTAAAAAAAAAAAAAAAAAAAAAAAAAAAGAAAA [CACACA_negctrl_site722]	8.01 ± 0.43
ATATTGTTATATGTTTGTACATATTTTTTATATTTT [XGTACX_site6834]	8.93 ± 0.91
CAACAAAAGTTATTTACACACAAAAGGCAAGGAAAT [CACACA_site7013]	8.94 ± 0.47
AATGTGATAATATACACACACGCATATATATATATA [CACACA_site323]	10.2 ± 0.2
CATGTGCATATTAAATGTACATATATACATATATAC [XGTACX_site857]	8.835 ± 0.064
CAAGTAGATATTATACGTACATATATATATATATAT [XGTACX_site8349]	10.2 ± 0.32
